Test results taken from PubChem BioAssay (NCATS).
“And” between values parts separate entries of the source, which are not always exact repeats. Equal values may be shown once. Records with an inconclusive call do not appear. The source holds several records for some structures; these can differ, active in one and inactive in another. The source made the active and inactive calls. Unless noted, calls follow the shape of the full dose curve.

tested on: not listed separately; assay: AP1 Signaling Pathway (AID 357; active = well fitted curve in either direction with a large enough effect, not every such curve was filed as active; also: % is scaled to controls: 0 for no effect and ±100 for the full control effect); conditions: ME-180 (cervical carcinoma) AP-1-bla reporter, EGF-induced, beta-lactamase ratio, 5 h; series mostly up to 17.2 µM; activity change, negative = inhibition: at the top concentration
Summary of the method: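 AP-1-bla ME-180 cells with beta-lactamase reporter under AP-1 response element, stimulated with EC50 EGF; compounds titrated, 5 hours at 37 degrees Celsius. CCF4 read at 460/530 nm ratio; positive and negative modulators judged by AC50.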

**Q.** For `O=c1[nH]oc2c1CCNC2`, which outcome is on record?
**A.** inactive

**Q.** With `COc1c2c(cc3c1OCO3)CCN(C)C2` as the molecule, how does the “activity change, negative = inhibition” value read?
**A.** 2.98% (inactive)

**Q.** For `O=C(O)CCCc1ccc(N(CCCl)CCCl)cc1`, which outcome is on record?
**A.** inactive

**Q.** For `NCCc1ccc(O)cc1`, which “activity change, negative = inhibition” value is on record?
**A.** -5.67% [at 38 µM] (inactive)

**Q.** With `CCCCC/C=C\C/C=C\C/C=C\C/C=C\CCCC(=O)NCC(=O)O` as the molecule, how does the “activity change, negative = inhibition” value read?
**A.** -3.65% [at 38 µM] (inactive)

**Q.** For `[N-]=[N+]=CC(=O)OC[C@H](N)C(=O)O`, which “activity change, negative = inhibition” value is on record?
**A.** 13.4% (inactive)

**Q.** Which “activity change, negative = inhibition” value does the source give for `C#C[C@]1(O)CC[C@H]2[C@@H]3CCC4=CC(=O)CC[C@]4(C)[C@H]3CC[C@@]21C` here?
**A.** 15.1% (inactive)

**Q.** For `C[C@]12CCC(=O)C=C1CC[C@@H]1[C@@H]2CC[C@]2(C)C(=O)CC[C@@H]12`, which “activity change, negative = inhibition” value is on record?
**A.** 9.47% (inactive)

**Q.** Which “activity change, negative = inhibition” value does the source give for `O=P1(N(CCCl)CCCl)NCCCO1` (stereo unspecified) here?
**A.** 10.4% [at 38 µM] (inactive)

**Q.** Which “activity change, negative = inhibition” value does the source give for `CNC(C)(C)Cc1ccccc1` here?
**A.** -8.83% (inactive)

**Q.** For `COc1ccc2c(c1)C13CCCC[C@@H]1C(C2)N(C)CC3` (stereo partly specified), which “activity change, negative = inhibition” value is on record?
**A.** 12.7% (inactive)

**Q.** Which outcome does the source give for `CC(C)c1cccc(C(C)C)c1O` here?
**A.** inactive

**Q.** For `O=C(CCCN1CCC2(CC1)C(=O)NCN2c1ccccc1)c1ccc(F)cc1`, which “activity change, negative = inhibition” value is on record?
**A.** 20.8% (inactive)

**Q.** For `CCC1(CC)C(=O)C=CNC1=O`, which “activity change, negative = inhibition” value is on record?
**A.** 2.12% (inactive)

**Q.** Which “activity change, negative = inhibition” value does the source give for `CC(NC(C)(C)C)C(=O)c1cccc(Cl)c1` (stereo unspecified) here?
**A.** -0.934% (inactive)

**Q.** For `C[N+]1(C)[C@@H]2CC(OC(=O)[C@H](CO)c3ccccc3)C[C@H]1[C@@H]1O[C@@H]12` (stereo partly specified), which “activity change, negative = inhibition” value is on record?
**A.** 5.16% (inactive)

**Q.** For `CC(C)N(CCC(C(N)=O)(c1ccccc1)c1ccccn1)C(C)C` (stereo unspecified), which “activity change, negative = inhibition” value is on record?
**A.** 3.98% (inactive)

target: Cytochrome P450 1A2 (Homo sapiens) (UniProt P05177); assay: p450-cyp1a2 (AID 410); conditions: recombinant CYP1A2, luciferin-ME demethylation, luminescence; series mostly up to 57 µM; activity change, negative = inhibition: at the top concentration; also: potency is read from the fitted curve at half-maximal effect;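 as to activity change, negative = inhibition: -100% = full effect of reference inhibitor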
Summary of the method: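 Luminescent demethylation readout: Luciferin-ME (100uM, equal to Km) turned over by 20nM CYP1A2 for 60 min at room temperature after NADPH regeneration addition, following 10 min compound preincubation. Normalization used 57 uM furafylline as full inhibition.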

Cytochrome P450 1A2 (Homo sapiens), sequence (P05177 whole entry, looked up): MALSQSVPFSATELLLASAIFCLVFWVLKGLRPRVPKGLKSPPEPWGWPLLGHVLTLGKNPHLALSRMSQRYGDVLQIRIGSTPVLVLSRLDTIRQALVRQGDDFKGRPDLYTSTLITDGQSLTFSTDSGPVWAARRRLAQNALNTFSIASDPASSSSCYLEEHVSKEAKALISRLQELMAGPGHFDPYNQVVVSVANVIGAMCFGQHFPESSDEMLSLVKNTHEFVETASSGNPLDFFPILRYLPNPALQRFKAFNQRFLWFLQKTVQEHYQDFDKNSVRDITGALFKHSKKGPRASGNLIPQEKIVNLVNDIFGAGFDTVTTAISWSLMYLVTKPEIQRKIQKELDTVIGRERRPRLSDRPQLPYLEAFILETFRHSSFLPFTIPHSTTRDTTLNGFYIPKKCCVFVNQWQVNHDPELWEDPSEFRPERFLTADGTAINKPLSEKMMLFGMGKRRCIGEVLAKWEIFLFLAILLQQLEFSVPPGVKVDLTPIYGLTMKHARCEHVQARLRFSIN

**Q.** For `O=c1[nH]oc2c1CCNC2`, which Potency is on record?
**A.** inactive

**Q.** Which Potency does the source give for `COc1c2c(cc3c1OCO3)CCN(C)C2` here?
**A.** 2 µM (active)

**Q.** Which Potency does the source give for `O=C(O)CCCc1ccc(N(CCCl)CCCl)cc1` here?
**A.** inactive

**Q.** With `NCCc1ccc(O)cc1` as the molecule, how does the “activity change, negative = inhibition” value read?
**A.** -14.6% (inactive)

**Q.** With `CCCCC/C=C\C/C=C\C/C=C\C/C=C\CCCC(=O)NCC(=O)O` as the molecule, how does the “activity change, negative = inhibition” value read?
**A.** -16.3% (inactive)

**Q.** For `O=P1(N(CCCl)CCCl)NCCCO1` (stereo unspecified), which “activity change, negative = inhibition” value is on record?
**A.** 8% (inactive)

**Q.** With `Cc1ncsc1CCCl` as the molecule, how does the Potency read?
**A.** 31.6 µM (active)

**Q.** With `CNC(C)(C)Cc1ccccc1` as the molecule, how does the “activity change, negative = inhibition” value read?
**A.** -1.9% [at 25.6 µM] (inactive)

**Q.** With `O=c1oc2ccccc2c(O)c1Cc1c(O)c2ccccc2oc1=O` as the molecule, how does the Potency read?
**A.** 12.6 µM (active)

**Q.** For `O=C(CCCN1CCC2(CC1)C(=O)NCN2c1ccccc1)c1ccc(F)cc1`, which Potency is on record?
**A.** inactive and 25.1 µM (active)

**Q.** Which “activity change, negative = inhibition” value does the source give for `CCC1(CC)C(=O)C=CNC1=O` here?
**A.** -8.1% [at 25.6 µM] (inactive)

tested on: not listed separately; assay: Cell Viability - BJ (AID 421); conditions: BJ fibroblast viability, qHTS;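 also: potency is read from the fitted curve at half-maximal effect; cells exposed to compound for 40 hours at 37 °C before readout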
Summary of the method: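 Quantitative HTS: ATP depletion in BJ cells after 40 hr compound exposure in complete culture medium, detected with CellTiter-Glo; AC50 from standard Hill fits.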

**Q.** For `NCCc1ccc(O)cc1`, which Potency is on record?
**A.** > 92 µM (inactive)

**Q.** Which Potency does the source give for `Oc1ccc(Cl)cc1` here?
**A.** > 92 µM (inactive)

**Q.** For `COP(=S)(OC)Oc1ccc(SC)c(C)c1`, which Potency is on record?
**A.** > 92 µM (inactive)

**Q.** For `Nc1ccccc1`, which Potency is on record?
**A.** > 92 µM (inactive)

**Q.** Which Potency does the source give for `COC(=O)C(c1ccccc1)C1CCCCN1` (stereo unspecified) here?
**A.** > 92 µM (inactive)

**Q.** With `C[C@]12CCC(=O)C=C1CC[C@@H]1[C@@H]2CC[C@]2(C)C(=O)CC[C@@H]12` as the molecule, how does the Potency read?
**A.** > 92 µM (inactive)

**Q.** Which Potency does the source give for `CCOC(=O)CC(SP(=S)(OC)OC)C(=O)OCC` (stereo unspecified) here?
**A.** > 92 µM (inactive)

**Q.** For `O=P1(N(CCCl)CCCl)NCCCO1` (stereo unspecified), which Potency is on record?
**A.** > 92 µM (inactive)

**Q.** Which Potency does the source give for `CN1C[C@H](C(=O)N[C@]2(C)O[C@@]3(O)[C@@H]4CCCN4C(=O)[C@H](Cc4ccccc4)N3C2=O)C=C2c3cccc4[nH]cc(c34)C[C@H]21` here?
**A.** > 92 µM (inactive)

**Q.** For `Nc1ccccc1C(=O)O`, which Potency is on record?
**A.** > 92 µM (inactive)

**Q.** For `CC(C)NC(C)C`, which Potency is on record?
**A.** > 92 µM (inactive)

**Q.** Which Potency does the source give for `CCC(C)(C)c1ccc(O)cc1` here?
**A.** > 92 µM (inactive)

**Q.** Which Potency does the source give for `C[C@]1(O)CC[C@H]2[C@@H]3CCC4=CC(=O)CC[C@]4(C)[C@@]3(F)[C@@H](O)C[C@@]21C` here?
**A.** > 92 µM (inactive)

**Q.** For `CC(C)c1cccc(C(C)C)c1O`, which Potency is on record?
**A.** > 92 µM (inactive)

**Q.** For `Clc1ccc(C(c2ccc(Cl)cc2)C(Cl)(Cl)Cl)cc1`, which Potency is on record?
**A.** > 92 µM (inactive)

**Q.** For `COc1cc(OC)c(OC)cc1C=O`, which Potency is on record?
**A.** > 92 µM (inactive)

**Q.** Which Potency does the source give for `C[C@]12CCC(=O)C=C1CC[C@@H]1[C@@H]2CC[C@@]2(C)[C@H]1CC[C@]2(C)O` here?
**A.** > 92 µM (inactive)

**Q.** With `CCCC(C)(COC(N)=O)COC(N)=O` as the molecule, how does the Potency read?
**A.** > 92 µM (inactive)
